Reference: ChEMBL document CHEMBL3988442, “University of Dundee, Small-Polar-MMV Screening Library” (2021)
For part of these data: Entries with a potency or affinity are not part of this list.

Assays:
Set-up in all cases: scale not given: direction of the effect not stated beside the values
[1] = biological target: Protein translocase subunit SecA (Escherichia coli (strain K12)) (UniProt P10408); assay: Assay to Identify E. coli SecA ATPase Inhibitors; assay type: functional; conditions: 30 µM
[2] = biological target: T1, Ubiquitin-activating enzyme e1, putative (Leishmania donovani (strain BPK282A1)) (UniProt E9BSI1); assay: Leishmania donovani Ubiquitin Activating Enzyme (LdE1); assay type: functional; conditions: 30 µM
T1 sequence (whole entry): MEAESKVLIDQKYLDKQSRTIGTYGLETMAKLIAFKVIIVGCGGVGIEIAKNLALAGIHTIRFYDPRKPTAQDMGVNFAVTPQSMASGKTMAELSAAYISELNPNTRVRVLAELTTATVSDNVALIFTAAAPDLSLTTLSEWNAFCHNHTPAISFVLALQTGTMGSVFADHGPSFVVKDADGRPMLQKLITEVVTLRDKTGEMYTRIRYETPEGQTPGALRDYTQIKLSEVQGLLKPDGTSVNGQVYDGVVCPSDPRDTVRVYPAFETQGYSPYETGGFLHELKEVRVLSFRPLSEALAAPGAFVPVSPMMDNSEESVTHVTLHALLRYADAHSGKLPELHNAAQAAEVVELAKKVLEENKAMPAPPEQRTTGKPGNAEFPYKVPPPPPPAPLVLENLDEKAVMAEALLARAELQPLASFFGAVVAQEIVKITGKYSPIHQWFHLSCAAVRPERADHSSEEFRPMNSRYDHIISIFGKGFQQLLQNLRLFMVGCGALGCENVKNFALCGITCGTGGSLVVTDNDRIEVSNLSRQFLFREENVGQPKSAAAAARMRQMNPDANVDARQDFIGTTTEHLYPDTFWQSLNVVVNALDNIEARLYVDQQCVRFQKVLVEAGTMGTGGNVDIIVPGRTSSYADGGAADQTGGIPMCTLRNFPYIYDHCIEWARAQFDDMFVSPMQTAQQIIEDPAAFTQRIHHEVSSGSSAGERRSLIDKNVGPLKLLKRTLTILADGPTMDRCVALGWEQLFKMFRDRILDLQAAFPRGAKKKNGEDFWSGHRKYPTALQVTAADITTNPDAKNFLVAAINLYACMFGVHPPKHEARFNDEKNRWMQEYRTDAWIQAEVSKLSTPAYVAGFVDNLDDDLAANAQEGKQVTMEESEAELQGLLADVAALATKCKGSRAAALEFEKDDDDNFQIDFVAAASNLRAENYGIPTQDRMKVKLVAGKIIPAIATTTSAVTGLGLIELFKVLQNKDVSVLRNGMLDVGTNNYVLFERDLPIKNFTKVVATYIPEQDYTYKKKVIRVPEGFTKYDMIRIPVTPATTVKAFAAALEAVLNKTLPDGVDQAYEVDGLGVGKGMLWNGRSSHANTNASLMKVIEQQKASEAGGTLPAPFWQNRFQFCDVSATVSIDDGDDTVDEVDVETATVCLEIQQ

[3] = biological target: AMP-activated protein kinase, AMPK (Homo sapiens) (UniProt P54646+O43741+P54619+Q9UGJ0+Q9Y478+Q13131+Q9UGI9); assay: AMP-dependent Kinase enzyme assay. An in vitro enzyme assay that detects ADP turnover that is directly proportional to AMPK activity. This uses naive AMPK that is activated during the assay with MK-8722; assay type: functional; conditions: 30 µM
[4] = biological target: Sialic acid-binding Ig-like lectin 9 (Homo sapiens) (UniProt Q9Y336); assay: Hs-Siglec9 ALPHAscreen SOP 20170721; conditions: 10 µM
Trypanosoma cruzi = assay: Trypanosoma cruzi phosphomannomutase and mannose-1-phosphate guanylyltransferase assay; assay type: functional; conditions: 10 µM
[5] = biological target: T2, Arginase-2, mitochondrial (Homo sapiens) (UniProt P78540); assay: in vitro enzyme assay to detect the production of urea directly proportional to the activity of Arginase II; assay type: functional; conditions: 33.3 µM; further: in the data most compounds retested in dose-response had high values
T2 sequence (whole entry): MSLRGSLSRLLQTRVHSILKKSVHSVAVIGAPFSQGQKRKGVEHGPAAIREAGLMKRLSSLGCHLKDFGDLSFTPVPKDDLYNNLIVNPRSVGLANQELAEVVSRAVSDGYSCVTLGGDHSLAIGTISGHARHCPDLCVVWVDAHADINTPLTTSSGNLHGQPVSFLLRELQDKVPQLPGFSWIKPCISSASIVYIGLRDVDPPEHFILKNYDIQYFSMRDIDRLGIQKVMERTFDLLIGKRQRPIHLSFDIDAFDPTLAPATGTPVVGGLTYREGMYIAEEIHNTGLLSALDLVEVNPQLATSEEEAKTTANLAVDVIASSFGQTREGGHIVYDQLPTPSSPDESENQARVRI

[6] = biological target: T3, Proteasome subunit beta (Trypanosoma cruzi) (UniProt O96673); assay: Trypanosoma cruzi proteasome chymotrypsin-like activity (TcProtChymo) assay.; further: in the data most compounds retested in dose-response had high values; assay type: functional; conditions: 9.37 µM
T3 sequence (whole entry): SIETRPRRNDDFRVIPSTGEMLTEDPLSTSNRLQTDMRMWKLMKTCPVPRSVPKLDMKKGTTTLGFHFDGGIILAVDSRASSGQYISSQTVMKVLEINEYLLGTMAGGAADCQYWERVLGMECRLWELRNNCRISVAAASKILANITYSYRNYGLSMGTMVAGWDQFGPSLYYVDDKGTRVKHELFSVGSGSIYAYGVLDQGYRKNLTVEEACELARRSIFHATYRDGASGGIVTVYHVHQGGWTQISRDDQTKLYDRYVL

Homo sapiens = organism: Homo sapiens; assay: To identify inhibition of the IFN signalling (Jak-Stat) pathway via expression of an eGFP reporter gene under the control of an IFN-stimulated response element (ISRE) containing MxA promoter.; assay type: functional; conditions: 30 µM
[7] = biological target: T4, Tyrosyl-tRNA synthetase, putative (Trypanosoma cruzi (strain CL Brener)) (UniProt Q4DSP6); assay: Trypanosoma cruzi tyrosyl tRNA synthetase (TcYRS) _High Tyrosine SOP; assay type: functional; conditions: 30 µM; further: in the data most compounds retested in dose-response had high values
T4 sequence (whole entry): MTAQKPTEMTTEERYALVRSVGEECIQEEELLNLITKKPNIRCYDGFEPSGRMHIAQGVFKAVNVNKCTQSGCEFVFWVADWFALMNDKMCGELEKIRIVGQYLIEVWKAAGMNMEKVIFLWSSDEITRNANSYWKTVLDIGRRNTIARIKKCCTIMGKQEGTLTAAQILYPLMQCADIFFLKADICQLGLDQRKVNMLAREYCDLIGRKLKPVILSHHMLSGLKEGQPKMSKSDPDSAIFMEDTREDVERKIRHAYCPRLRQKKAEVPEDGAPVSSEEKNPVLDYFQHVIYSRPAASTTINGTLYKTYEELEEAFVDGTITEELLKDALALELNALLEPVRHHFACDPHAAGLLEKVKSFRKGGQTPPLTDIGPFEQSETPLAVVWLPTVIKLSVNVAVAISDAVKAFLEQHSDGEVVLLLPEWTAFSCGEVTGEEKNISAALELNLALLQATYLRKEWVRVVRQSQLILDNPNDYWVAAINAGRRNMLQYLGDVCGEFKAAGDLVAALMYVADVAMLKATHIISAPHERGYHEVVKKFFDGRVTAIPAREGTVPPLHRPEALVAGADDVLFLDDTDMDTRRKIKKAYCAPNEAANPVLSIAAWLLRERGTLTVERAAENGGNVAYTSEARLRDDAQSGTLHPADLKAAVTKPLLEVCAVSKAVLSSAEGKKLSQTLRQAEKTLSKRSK

[8] = biological target: T4, Tyrosyl-tRNA synthetase, putative (Trypanosoma cruzi (strain CL Brener)); assay: Trypanosoma cruzi tyrosyl tRNA synthetase (TcYRS) SOP; assay type: functional; conditions: 30 µM
[9] = biological target: Chromo domain-containing protein 1 (Saccharomyces cerevisiae (strain ATCC 204508 / S288c) (Baker's yeast)) (UniProt P32657); assay: ScCHD-1 Enzyme Inhibition Assay; assay type: functional; conditions: 30 µM; further: in the data most compounds retested in dose-response had high values
Chromo domain-containing protein 1 (Saccharomyces cerevisiae (strain ATCC 204508 / S288c) (Baker's yeast)), sequence (P32657 whole entry, the tested form may be a part): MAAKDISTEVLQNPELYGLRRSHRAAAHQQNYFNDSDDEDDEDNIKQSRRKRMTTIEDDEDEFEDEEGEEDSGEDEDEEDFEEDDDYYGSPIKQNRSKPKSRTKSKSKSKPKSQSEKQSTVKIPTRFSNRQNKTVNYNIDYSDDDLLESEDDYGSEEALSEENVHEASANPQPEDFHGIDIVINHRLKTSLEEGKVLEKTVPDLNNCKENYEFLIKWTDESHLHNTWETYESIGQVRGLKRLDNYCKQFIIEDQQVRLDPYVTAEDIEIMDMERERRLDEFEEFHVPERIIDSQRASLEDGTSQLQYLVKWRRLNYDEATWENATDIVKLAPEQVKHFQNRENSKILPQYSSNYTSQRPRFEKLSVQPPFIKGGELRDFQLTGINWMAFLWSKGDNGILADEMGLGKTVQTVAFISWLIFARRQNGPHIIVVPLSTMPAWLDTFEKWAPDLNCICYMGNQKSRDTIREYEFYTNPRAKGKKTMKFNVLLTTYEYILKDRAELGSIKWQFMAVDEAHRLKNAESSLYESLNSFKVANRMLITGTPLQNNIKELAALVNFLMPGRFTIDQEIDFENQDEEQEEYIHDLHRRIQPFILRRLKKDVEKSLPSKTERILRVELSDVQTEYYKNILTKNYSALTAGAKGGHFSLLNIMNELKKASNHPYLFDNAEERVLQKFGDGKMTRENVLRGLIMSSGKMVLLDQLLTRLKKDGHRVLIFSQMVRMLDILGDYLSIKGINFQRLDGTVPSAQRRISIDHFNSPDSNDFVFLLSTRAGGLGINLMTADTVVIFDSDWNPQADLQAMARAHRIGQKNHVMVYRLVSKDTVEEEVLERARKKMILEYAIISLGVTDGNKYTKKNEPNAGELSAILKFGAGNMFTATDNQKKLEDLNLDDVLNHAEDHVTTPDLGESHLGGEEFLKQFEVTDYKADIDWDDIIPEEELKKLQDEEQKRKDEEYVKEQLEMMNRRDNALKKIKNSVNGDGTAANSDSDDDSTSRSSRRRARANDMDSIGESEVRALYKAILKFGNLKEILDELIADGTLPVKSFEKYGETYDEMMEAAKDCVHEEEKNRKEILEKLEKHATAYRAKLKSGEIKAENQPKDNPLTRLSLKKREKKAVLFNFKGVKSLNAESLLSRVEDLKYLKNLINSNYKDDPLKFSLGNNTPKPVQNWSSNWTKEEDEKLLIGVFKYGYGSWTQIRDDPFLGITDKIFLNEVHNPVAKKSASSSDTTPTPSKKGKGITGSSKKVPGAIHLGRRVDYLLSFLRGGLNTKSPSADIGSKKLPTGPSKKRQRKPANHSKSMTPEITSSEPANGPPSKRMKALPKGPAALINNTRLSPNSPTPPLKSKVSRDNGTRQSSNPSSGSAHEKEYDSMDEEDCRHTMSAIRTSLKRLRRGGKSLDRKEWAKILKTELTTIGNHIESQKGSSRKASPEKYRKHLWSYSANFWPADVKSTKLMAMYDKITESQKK

Sialic acid-binding Ig-like lectin 9 (Homo sapiens), sequence (Q9Y336 whole entry): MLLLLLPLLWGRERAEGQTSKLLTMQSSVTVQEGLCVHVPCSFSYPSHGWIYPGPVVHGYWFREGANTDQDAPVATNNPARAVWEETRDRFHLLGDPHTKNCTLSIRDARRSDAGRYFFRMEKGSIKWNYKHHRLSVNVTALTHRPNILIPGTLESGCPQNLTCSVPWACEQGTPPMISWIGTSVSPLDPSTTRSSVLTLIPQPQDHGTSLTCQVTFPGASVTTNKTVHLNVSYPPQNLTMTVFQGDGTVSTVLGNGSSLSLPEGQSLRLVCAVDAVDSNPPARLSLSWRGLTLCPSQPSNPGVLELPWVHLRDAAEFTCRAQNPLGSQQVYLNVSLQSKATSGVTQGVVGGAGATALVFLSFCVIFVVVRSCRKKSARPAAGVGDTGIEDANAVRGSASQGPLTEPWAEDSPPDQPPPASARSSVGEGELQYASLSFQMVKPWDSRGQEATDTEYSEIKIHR
Protein translocase subunit SecA (Escherichia coli (strain K12)), sequence (P10408 whole entry): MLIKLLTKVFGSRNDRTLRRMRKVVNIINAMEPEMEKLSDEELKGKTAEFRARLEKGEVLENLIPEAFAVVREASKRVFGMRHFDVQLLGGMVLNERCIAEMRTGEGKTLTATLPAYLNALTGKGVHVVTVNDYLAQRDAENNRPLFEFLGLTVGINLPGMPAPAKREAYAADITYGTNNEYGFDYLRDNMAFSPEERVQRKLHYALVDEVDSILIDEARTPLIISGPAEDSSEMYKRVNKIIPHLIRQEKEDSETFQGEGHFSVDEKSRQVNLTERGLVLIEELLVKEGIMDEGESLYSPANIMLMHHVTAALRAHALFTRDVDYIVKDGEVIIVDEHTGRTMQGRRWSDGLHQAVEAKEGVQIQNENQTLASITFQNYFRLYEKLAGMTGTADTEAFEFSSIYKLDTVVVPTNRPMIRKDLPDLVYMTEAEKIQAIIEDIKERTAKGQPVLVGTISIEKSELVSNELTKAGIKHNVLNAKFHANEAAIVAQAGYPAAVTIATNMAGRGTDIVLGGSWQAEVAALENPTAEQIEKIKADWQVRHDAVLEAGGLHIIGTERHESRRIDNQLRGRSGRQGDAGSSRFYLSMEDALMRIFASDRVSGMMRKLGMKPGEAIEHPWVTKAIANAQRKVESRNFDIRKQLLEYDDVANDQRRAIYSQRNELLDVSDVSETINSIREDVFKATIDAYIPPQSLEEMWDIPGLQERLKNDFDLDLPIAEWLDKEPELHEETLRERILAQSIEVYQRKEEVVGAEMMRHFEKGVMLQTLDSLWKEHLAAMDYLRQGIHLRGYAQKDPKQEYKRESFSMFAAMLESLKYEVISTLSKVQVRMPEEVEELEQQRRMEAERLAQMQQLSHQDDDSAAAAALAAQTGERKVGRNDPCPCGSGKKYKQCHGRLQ

SMILES | Percent Effect [1] [%] | Percent Effect [2] [%] | Percent Effect [3] [%] | Percent Effect [4] [%] | Percent Effect (Trypanosoma cruzi) [%] | Percent Effect [5] [%] | Percent Effect [6] [%] | Percent Effect (Homo sapiens) [%] | Percent Effect [7] [%] | Percent Effect [8] [%] | Percent Effect [9] [%]
O=C(Nc1cccc(OCc2ccc(F)cc2)c1)C1COCCO1 (stereo unspecified) | -4.66 | -8 | 0.674 | -3.67 | -1.27 | 1.04 | 14.3 | 5.69 | -8.2 | -3.7 | -0.73
CN(C)S(=O)(=O)N1CCC(Oc2ccccn2)CC1 | -2.83 | 2.6 | 2.73 | -0.581 | -6.41 | -7.1 | 14.1 | -7.21 | 6.35 | -1.28 | -7.73
Cc1cc(-c2cnc(N3CCN(C)CC3)nc2-c2ccc(C)s2)on1 | -2.21 | -1.35 | 10.6 | 0.731 | -4.15 | 2.09 | 2.81 | -1.59 | 1.07 | 6.49 | -16.5
O=C(CN(Cc1ccccc1)CC1CCOCC1)NC(=O)NC1CC1 | -9.18 | 0 | 0.0982 | -1.54 | -4.96 | -4.39 | 3 | -3.5 | 1.04 | -3.7 | 1.29
COCCCN1CCCN(C(C)C(=O)Nc2ccnn2C(C)C)CC1 (stereo unspecified) | 0.586 | -2.7 | -1.72 | -1.48 | 0.195 | 2.08 | 13.9 | -3.67 | 4.95 | -3.66 | -4.29
Cn1cnnc1C1CCCN(C(=O)Cc2ccc3c(c2)OCCO3)C1 (stereo unspecified) | -1.87 | 13 | -0.424 | -2.52 | 3.82 | -1.05 | 13.7 | 13.2 | 7.62 | 18.8 | -15.4
